Results published in PubChem BioAssay AID1159580 (chemical genetic matrix, 2015).
Where “and” joins values, the source holds several entries; their conditions need not be identical. Identical values can stand only once. Hit rate of the full screen: of about 5,500 compounds, about 2,000 (36%) were called active. About 18% were inconclusive and are not listed. Cut-off read from the data, not from the text of the source: active = normalized growth mostly below about 0.91 (no sharp cut-off); inconclusive = no clear call, values can overlap the other calls; inactive = mostly above about 0.92. This is one part of the list.

Assay: chemical genetic growth profiling, strain panel (AID 1159580);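 note: tested at 20 µM; growth read once vehicle control cultures reached saturation at 30 °C; 1 = growth at the plate median or of vehicle wells; lower values mean less growth of the strain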
Conditions: S. cerevisiae deletion strains, growth OD

Measured: normalized growth

NC[C@H](O)c1ccc(O)c(O)c1
inactive: locus YAL013W, strain DEP1, active compounds read low 1.01 | locus YAL021C, strain ccr4, active compounds read low 0.984 | locus YAL026C, strain drs2, active compounds read low 0.99 | locus YAL030W, strain snc1, active compounds read low 1.01 | locus YBL061C, strain skt5, active compounds read low 1.01 | locus YBR009C, strain hhf1, active compounds read low 1.01 | locus YBR021W, strain FUR4, active compounds read low 1.01 | locus YBR023C, strain chs3, active compounds read low 1.02 | locus YBR171W, strain sec66, active compounds read low 0.996 | locus YBR229C, strain ROT2, active compounds read low 1.01 | locus YBR231C, strain swc5, active compounds read low 0.984 | locus YBR279W, strain paf1, active compounds read low 1.02 | locus YCL011C, strain gbp2, active compounds read low 0.999 | locus YCL016C, strain dcc1, active compounds read low 1.02 | locus YCL029C, strain bik1, active compounds read low 1.01 | locus YCL061C, strain MRC1, active compounds read low 1.01 | locus YCL069W, strain vba3, active compounds read low 0.991 | locus YCR088W, strain abp1, active compounds read low 1.01 | locus YDL005C, strain med2, active compounds read low 1 | locus YDL035C, strain GPR1, active compounds read low 1.01 | locus YDL040C, strain nat1, active compounds read low 1.01 | locus YDL074C, strain BRE1, active compounds read low 0.986 | locus YDL101C, strain DUN1, active compounds read low 1.01 | locus YDL134C, strain PPH21, active compounds read low 1.02 | locus YDL185W, strain tfp1, active compounds read low 1.01 | locus YDL192W, strain arf1, active compounds read low 1.01 | locus YDR001C, strain nth1, active compounds read low 1 | locus YDR069C, strain doa4, active compounds read low 0.981 | locus YDR101C, strain arx1, active compounds read low 1 | locus YDR137W, strain rgp1, active compounds read low 1.06 | locus YDR150W, strain NUM1, active compounds read low 1 | locus YDR159W, strain sac3, active compounds read low 1.01 | locus YDR162C, strain NBP2, active compounds read low 1 | locus YDR195W, strain ref2 1.01 | locus YDR297W, strain sur2, active compounds read low 1.01 | locus YDR318W, strain mcm21, active compounds read low 1.03 | locus YDR334W, strain swr1, active compounds read low 0.984 | locus YDR335W, strain msn5, active compounds read low 0.999 | locus YDR388W, active compounds read low 1.02 | locus YDR392W, strain spt3, active compounds read low 0.987 | locus YDR502C, strain sam2, active compounds read low 1.02 | locus YEL003W, strain gim4, active compounds read low 0.986 | locus YEL037C, strain rad23, active compounds read low 0.986 | locus YEL061C, strain CIN8 (second series), active compounds read low 0.985 | locus YEL061C, strain CIN8, active compounds read low 1.01 | locus YER015W, strain faa2, active compounds read low 0.99 | locus YER016W, strain bim1, active compounds read low 1 | locus YER110C, active compounds read low 1.02 | locus YER111C, strain swi4, active compounds read low 0.98 | locus YER155C, strain BEM2 (second series), active compounds read low 1 | locus YER155C, strain BEM2, active compounds read low 1.02 | locus YER167W, strain BCK2, active compounds read low 1.02 | locus YFR010W, strain ubp6, active compounds read low 0.953 | locus YGL078C, strain dbp3, active compounds read low 1.01 | locus YGL086W, strain mad1, active compounds read low 0.991 | locus YGL167C, strain pmr1, active compounds read low 1 | locus YGL173C, strain kem1, active compounds read low 0.999 | locus YGL227W, strain vid30, active compounds read low 1 | locus YGL240W, strain doc1, active compounds read low 1.03 | locus YGL248W, strain PDE1, active compounds read low 1.01 | locus YGL253W, strain hxk2, active compounds read low 0.994 | locus YGR135W, strain pre9, active compounds read low 0.998 | locus YGR252W, strain gcn5, active compounds read low 0.958 | locus YHR013C, strain ard1, active compounds read low 1 | locus YHR027C, strain rpn1, active compounds read low 1 | locus YHR030C, strain SLT2, active compounds read low 1.01 and 0.962 | locus YHR079C, strain IRE1 (second series), active compounds read low 1.02 | locus YHR079C, strain IRE1, active compounds read low 0.953 | locus YHR094C, strain hxt1, active compounds read low 1.03 | locus YHR129C, strain ARP1, active compounds read low 0.999 | locus YHR142W, strain chs7, active compounds read low 0.978 | locus YHR200W, strain rpn10, active compounds read low 1.02 | locus YIL066C, strain RNR3, active compounds read low 1.01 | locus YIL073C, strain SPO22, active compounds read low 1.03 | locus YIL125W, strain kgd1, active compounds read low 1.01 | locus YIR030C, strain dcg1, active compounds read low 1.02 | locus YJL092W, strain hpr5, active compounds read low 1 | locus YJL095W, strain BCK1 (second series), active compounds read low 1.01 | locus YJL095W, strain BCK1, active compounds read low 0.994 and 0.971 | locus YJL115W, strain asf1, active compounds read low 1 | locus YJL129C, strain trk1, active compounds read low 0.952 | locus YJL134W, strain LCB3, active compounds read low 1.01 | locus YJL154C, strain vps35, active compounds read low 1 | locus YJL164C, strain tpk1, active compounds read low 1.01 | locus YJL166W, strain qcr8, active compounds read low 1.02 | locus YJL168C, strain set2, active compounds read low 1.02 | locus YJL187C, strain SWE1 (second series), active compounds read low 1.01 | locus YJL187C, strain SWE1, active compounds read low 0.999 | locus YJR043C, strain POL32, active compounds read low 1.02
